In PubChem BioAssay (NCATS) one finds Potency data, which are given here for 40 compounds.

Results filed as inconclusive are left out. A call without a number means that no potency is given here. Some structures have more than one record in an assay (separate samples or runs), and their calls can disagree. Calls of active or inactive are those of the source. The call rests on the fitted dose curve; in most records, active means well fitted inhibition curve with a large enough effect; inconclusive means small, poorly fitted or top-dose-only effect; inactive means flat fitted curve, though single readings scatter.
Potency means the concentration at half of the fitted maximal effect.

Sequence of Glutathione peroxidase 1 (Homo sapiens) (P07203 whole entry, looked up): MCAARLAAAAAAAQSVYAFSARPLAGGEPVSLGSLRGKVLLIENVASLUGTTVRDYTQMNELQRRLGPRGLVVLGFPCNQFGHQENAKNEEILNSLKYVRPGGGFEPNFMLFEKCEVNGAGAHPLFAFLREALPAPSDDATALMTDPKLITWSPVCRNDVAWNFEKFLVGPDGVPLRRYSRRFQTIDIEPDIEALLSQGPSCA

This test concerns the target Glutathione peroxidase 1 (Homo sapiens) (UniProt P07203). Kind of test: Primary qHTS Assay for Inhibitors of Recombinant Selenoprotein Glutathione Peroxidase 1 (GPX1) (AID 1845191). Further: nearly all actives have a fitted effect of over 65% in size. Conditions: recombinant GPX1, GR-coupled NADPH fluorescence, 15 min; series mostly up to 48.8 µM. The source says:
Assay Provider: Elias S.J. Arner MD PhD.
Department of Medical Biochemistry and Biophysics
Karolinska Institutet, Solna, Stockholm, Sweden
Selenoprotein glutathione peroxidases (GPX), like the ubiquitously expressed GPX1 and the ferroptosis modulator GPX4, enact their antioxidant activities by reducing hydroperoxides using glutathione. […] GPX1 and GPX4 inhibitors have thus shown promise as anti-cancer agents. Existing inhibitors are often promiscuous, or modulate GPX activity only indirectly, so novel direct inhibitors identified through screening against GPX1 and GPX4 could be valuable. Here, we developed optimized glutathione reductase (GR)-coupled GPX assays for the biochemical high-throughput screen (HTS) of almost 12,000 compounds with known mechanisms of action. Initial hits were triaged using a GR counter-screen, assessed for isoform specificity using a separate GPX2 assay, and were assessed for general selenocysteine-targeting activity using a thioredoxin reductase (TXNRD1) assay. With this suite of assays, we identified novel GPX1/GPX2- and GPX4-specific inhibitors and can here present a validated pipeline for future discovery research for selenoprotein-targeting agents.
SEQUENCE No. (e.g., 1, 2, 3, etc.); […] (e.g., Cells, Incubation, Reagent, etc.); VALUE; DESCRIPTION.
1; Reagent 1; 3 uL; GPx1 enzyme or no enzyme control in 1536-well, black, solid Greiner assay plate.
2; Compound; 25 nL; Kalypsis pin tool (Wako USA) equipped with a 1536-well pin head.
3; Incubation; 30 min; room temperature.
4; Reagent 2; 1 uL; 10 nM GPX1, 1 mM GSH, 0.5 mM CHP, 0.5 mM NADPH, 100 nM GR, 0.01% BSA substrate
5; Detection; Fluorescence; ViewLux microplate reader, excitation 340 nm and emission 450 nm.
6; Incubation; 15 min; room temperature.
7; Detection; Fluorescence; ViewLux microplate reader, excitation 340 nm and emission 450 nm.
NOTES (numbers refer to Sequence numbers above)
1. 3 uL of 16.66 nM GPX1 and 0.016% BSA in assay buffer (50 mM Tris-HCl, 2 mM EDTA (pH 7.5), 150 mM NaCl) was added to columns 3-48 of 1536-well assay plates using a BioRAPTR Flying Reagent Dispenser (Let's Go Robotics (LGR), Carlsbad, CA). A no-enzyme control (0.01% BSA in TES assay buffer) was added to columns 1-2.
2. 25 nL of test compounds and DMSO controls were added to each well with a pin tool (Kalypsys).
3. The assay plates were incubated for 30 minutes at room temperature.
4. 1 uL of master mix (500 nM glutathione reductase (GR), 5 mM reduced glutathione (GSH), 2.5 mM NADPH in assay buffer) was added. 1 uL of cumene hydroperoxide (CHP) ([2.5 mM] in 50% EtOH) was then added within 5 minutes to initiate the reaction. Final concentrations were: 10 nM GPX1, 1 mM GSH, 0.5 mM CHP, 0.5 mM NADPH, 100 nM GR, 0.01% BSA.
5. Initial fluorescence readout (t=0) at 340/450 nm was measured using a ViewLux multimodal detector (PerkinElmer, Waltham, MA).
7. Endpoint fluorescence readout (t=15) at 340/450 nm was measured 15 min after room temperature incubation.
A general note: Quantitative high-throughput screening tests each substance at several concentrations.
For the compound `CCC1(c2ccccc2)C(=O)NCNC1=O`, the Potency result is “inactive”.

Take `Clc1ccc(C(c2ccccc2Cl)C(Cl)Cl)cc1` (stereo not given): the Potency entry was “inactive”.

Regarding `CCCCc1oc2ccccc2c1C(=O)c1cc(I)c(OCCN(CC)CC)c(I)c1`, the Potency entry is “inactive”.

Consider `Cc1ccc(C(=O)Nc2ccc(S(=O)(=O)O)c3cc(S(=O)(=O)O)cc(S(=O)(=O)O)c23)cc1NC(=O)c1cccc(NC(=O)Nc2cccc(C(=O)Nc3cc(C(=O)Nc4ccc(S(=O)(=O)O)c5cc(S(=O)(=O)O)cc(S(=O)(=O)O)c45)ccc3C)c2)c1`, for which the Potency result was “inactive”.

On to `CCc1cccc2c3c([nH]c12)C(CC)(CC(=O)O)OCC3` (stereo not given), for which the Potency result is “inactive”.

With `O=c1c(-c2ccc(O)cc2)coc2cc(O)cc(O)c12`, the Potency result is “inactive”.

In the case of `CN(C)CCC=C1c2ccccc2C=Cc2ccccc21`, the Potency entry is “inactive”.

As to `CN(C)c1nc(N(C)C)nc(N(C)C)n1`, the Potency entry is “inactive”.

As to `NCCCCCC(=O)O`, the Potency result is “inactive”.

As to `CC[N+](CC)(CC)CCOc1cccc(OCC[N+](CC)(CC)CC)c1OCC[N+](CC)(CC)CC`, the Potency entry was “inactive”.

Turning to `Cc1cnc(C(=O)NCCc2ccc(S(=O)(=O)NC(=O)NC3CCCCC3)cc2)cn1`, the Potency entry is “inactive”.

On to `O=C1Cc2cc(CCN3CCN(c4nsc5ccccc45)CC3)c(Cl)cc2N1`, for which the Potency entry was “inactive”.

With `O=C(c1ccc(F)cc1)C1CCN(CCn2c(=O)[nH]c3ccccc3c2=O)CC1`, the Potency result was “inactive”.

With `COc1cc2nc(N3CCN(C(=O)C4COc5ccccc5O4)CC3)nc(N)c2cc1OC` (stereo not given), the Potency is 18 µM (active) and inactive.

On to `CN(C)C(=O)C(CCN1CCC(O)(c2ccc(Cl)cc2)CC1)(c1ccccc1)c1ccccc1`, for which the Potency result is “inactive”.

In the case of `NC(CO)C(=O)NNCc1ccc(O)c(O)c1O` (stereo not given), the Potency result is “inactive”.

Take `CN1CCN(CCCN2c3ccccc3Sc3ccc(Cl)cc32)CC1`: the Potency entry is “inactive”.

For the compound `Cn1ccc2cc3c(cc21)CCN3C(=O)Nc1cccnc1`, the Potency result was “inactive”.

With `CC(C)(Oc1ccc(C2CC2(Cl)Cl)cc1)C(=O)O` (stereo not given), the Potency result is “inactive”.

On to `CN(CCOc1ccc(NS(C)(=O)=O)cc1)CCc1ccc(NS(C)(=O)=O)cc1`, for which the Potency result was “inactive”.

In the case of `COc1ccccc1OCCNCC(O)COc1cccc2[nH]c3ccccc3c12` (stereo not given), the Potency entry was “inactive”.

As for `CCOC(=O)c1ncn2c1CN(C)C(=O)c1cc(F)ccc1-2`, the Potency result was “inactive”.

In the case of `CC(C)Cc1ccc(C(C)C(=O)O)cc1` (stereo not given), the Potency result is “inactive”.

As to `O=C1N(c2ccccc2)c2ccccc2C1(Cc1ccncc1)Cc1ccncc1`, the Potency entry is “inactive”.

On to `CC(CCc1ccc(O)cc1)NCCc1ccc(O)c(O)c1` (stereo not given), for which the Potency entry was “inactive”.

Turning to `COC(=O)Nc1nc2ccc(C(=O)c3cccs3)cc2[nH]1`, the Potency result was “inactive”.

With `CC1COc2c(N3CCN(C)CC3)c(F)cc3c(=O)c(C(=O)O)cn1c23` (stereo not given), the Potency entry was “inactive”.

On to `OCCN1CCN(CCCN2c3ccccc3Sc3ccc(C(F)(F)F)cc32)CC1`, for which the Potency entry was “inactive”.

Turning to `O=c1[nH]cc(F)c(=O)[nH]1`, the Potency result is “inactive”.

As for `Cc1ccc(-c2cc(C(F)(F)F)nn2-c2ccc(S(N)(=O)=O)cc2)cc1`, the Potency result is “inactive”.

Regarding `CC1(C)O[C@H]2CC(=O)OC[C@]23[C@H]2CC[C@@]4(C)[C@H](c5ccoc5)OC(=O)[C@H]5O[C@]54[C@]2(C)C(=O)C[C@@H]13`, the Potency result was “inactive”.

Consider `Nc1nc2c(ncn2COC(CO)CO)c(=O)[nH]1`, for which the Potency entry is “inactive”.

With `OCCN(CCO)c1nc(N2CCCCC2)c2nc(N(CCO)CCO)nc(N3CCCCC3)c2n1`, the Potency entry was “inactive”.

As for `CC(C)NCC(O)COc1ccc(CCOCC2CC2)cc1` (stereo not given), the Potency entry is “inactive”.

For `COc1ccccc1OCC(O)CN1CCN(CC(=O)Nc2c(C)cccc2C)CC1` (stereo not given), the Potency result is “inactive”.

Turning to `CCOC(=O)Nc1ccc(NCc2ccc(F)cc2)nc1N`, the Potency entry is “inactive”.

With `Cc1cn([C@H]2C=C[C@@H](CO)O2)c(=O)[nH]c1=O`, the Potency entry was “inactive”.

On to `Cn1c(=O)c2[nH]cnc2n(C)c1=O`, for which the Potency entry was “inactive”.

In the case of `COc1nc(C)nc(Cl)c1NC1=NCCN1`, the Potency entry was “inactive”.

As for `CC(=O)OCC(CCn1cnc2cnc(N)nc21)COC(C)=O`, the Potency entry is “inactive”.
